Screening data as filed in PubChem.
Abeta yeast res: restores growth of yeast expressing A-beta42 peptide. yeast expressing A-beta42, growth rescue, OD600, 48 h; response scale: 0% DMSO, 100% iron-clioquinol control. Potency, µM (titrated, usually from 46.1 µM), actives largely listed as activators. 410,000 compounds, 0.063% hits; further: nearly all actives have a fitted effect of over 55% in size
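Yeast growth medium received pinned compounds, then yeast cells expressing toxic A-beta were added; plates incubated at 30 C for 48 hr. Growth read as absorbance at 600 nm, normalized to DMSO and equimolar FeCl3 plus clioquinol controls.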
Mito fusion act: blocks mitochondrial division or promotes mitochondrial fusion; 320,000 compounds, 0.23% hits; AID 485298; Potency, µM (top dose mostly 46.1 µM), for inactives: at the top dose growth rescue (activation), actives largely listed as activators; S. cerevisiae fusion-defective mutant growth rescue, CellTiterGlo 48 h; further: % of control where 0% means no effect; nearly all actives have a fitted effect of over 45% in size
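Luminescent cell viability in 1536-well qHTS format served as the measure of rescued growth in ts fusion-mutant S. cerevisiae cultured on non-fermentable YPEG for 48 hours at 37C.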
AT treatment: candidate therapy for ataxia-telangiectasia; F2112 A-T fibroblasts, KAP-1 phosphorylation AlphaLISA; neocarzinostatin DNA damage 30 min before lysis; Potency, µM (top dose mostly 57.5 µM), without a hit: at the top dose activation, actives largely listed as activators; 320,000 compounds, 0.19% hits; AID 485349; further: % of control where 0% means no effect; nearly all actives have a fitted effect of over 45% in size
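hTERT-immortalized A-T patient fibroblasts (F2112), 500 cells/well in OPTI-MEM, 1% FBS, got compounds for 60 min, then NCS for 30 min at 37C. Lysates were then assayed for phospho-KAP-1 by AlphaLISA (anti-pKAP1 donor, anti-KAP1 acceptor beads), 6 hr at 25C.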
FUS suppressor: rescues growth of FUS-expressing yeast. 390,000 compounds, 0.24% hits. AID 1347120. Potency, µM (doses to about 76.6 µM), actives largely listed as activators. S. cerevisiae FUS-expressing, growth rescue, OD600, 24 h;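 further: plate controls were DMSO vehicle for no effect and reference control for full effect; nearly all actives have a fitted effect of over 55% in size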
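Galactose (2%) drives FUS expression in yeast precultured in raffinose; seeding density OD 0.005. Test compounds incubated 24hr at 30C and 99% humidity before absorbance at 600 nm was measured.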
aSyn yeast inh: rescues yeast growth from alpha-synuclein toxicity. AID 652106. Yeast expressing alpha-synuclein, growth rescue, BacTiter-Glo, 24 h. Potency, µM (series often up to 46.1 µM), for the others: at the highest dose growth rescue (activation), hits mostly activators. 370,000 compounds, 0.14% hits; further: % of control where 0% means no effect; nearly all actives have a fitted effect of over 65% in size
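Screening used galactose-induced yeast with toxic alpha-synuclein levels, exposed to compound for 24 hr at 30 deg C. Cell growth, read with BacTiter-Glo luminescence, gave the measured signal.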
TDP-43 yeast inh: TDP-43 toxicity inhibition in yeast. TDP-43 expressing yeast growth rescue, BacTiter-Glo, 24 h. Potency, µM (highest dose often 46.1 µM), for the others: at the top dose growth rescue (activation), hits mostly activators. 410,000 compounds, 1.8% hits. AID 652104; further: % of control where 0% means no effect; nearly all actives have a fitted effect of over 50% in size
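Yeast cells expressing TDP-43 under galactose induction are exposed to compounds for 24 hr at 30 deg C. BacTiter-Glo luminescence measures growth, so protective compounds score as activators.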
Starred values were filed as active, the others as inactive; i = inactive; ? = inconclusive; . = no result shown; [ ] = dose if it differs, or a comment. Rows were chosen to be rich in hits. Some 2.4% of all compounds tested hit in one or more screens of this group. The call rests on the fitted dose curve; in most records, active means well fitted curve in the direction sought with a large enough effect; inconclusive means small, poorly fitted or top-dose-only effect, or another doubt; inactive means no such curve, though single readings can be large; an effect the other way counts as inactive or inconclusive. Potency means the concentration at half of the fitted maximal effect.

SMILES	Abeta yeast res	Mito fusion act	AT treatment	FUS suppressor	aSyn yeast inh	TDP-43 yeast inh
COc1ccc2sc(-c3ccccc3OC)c(-c3ccc(O)cc3)c2c1	i	-55%	-1%	?	-62%	-91%
COCCN(CCOC)C(=O)c1cc2c(=O)n3ccccc3nc2n1C	i	.	.	i	.	25%
Fc1ccc(NC(=S)NCc2ccccc2Cl)cc1	?	15%	4%	i	3%	-7%
CC1=C(C(=O)Nc2ccccc2C)C(c2cccnc2)n2nc(SCc3ccccc3)nc2N1 (stereo not drawn)	i	.	.	i	.	16%[9.22 µM]
CCCSc1nnc(Sc2nnnn2-c2ccccc2)s1	i	0%	-1%	i	0%	18µM*
CC(C)[C@H](N)C(=O)N1CCC[C@@H]1C(=O)N1CCC2CCN(S(=O)(=O)c3ccccc3)CC21 (stereo partly drawn)	.	.	.	i	.	.
O=C1[C@@H]2CSC(c3ccc(Cl)cc3)N2C(=O)N1c1ccccc1 (stereo partly drawn)	i	.	.	i	.	35µM*
Cc1cc(NC(=O)c2ccc(NS(=O)(=O)c3ccccc3)cc2)no1	.	.	.	i	.	.
N#C/C(=C\c1ccc([N+](=O)[O-])cc1)c1ccccn1	i	-7%	-5%	i	5%	13µM*
CCOc1ccc(Nc2nc3c(S(=O)(=O)c4ccc(CC)cc4)nnn3c3ccc(Cl)cc23)cc1	i	.	.	i	.	14%
Cc1cc2nc(N3CCN(C(=O)c4ccco4)CC3)sc2cc1C	i	16%	-2%	i	1%	11%
O=C(N/N=C/c1cc([N+](=O)[O-])ccc1O)C1CCCCC1	i	3%	-6%	i	4µM*	10%
CCOc1ccc(/C=C/c2nc(C#N)c(NC(C)CC)o2)cc1 (stereo not drawn)	i	.	.	i	.	0%
COC(=O)C1CN(Cc2cn(Cc3ccc(OC)cc3)nn2)CCS(=O)(=O)N1Cc1ccc(F)cc1 (stereo not drawn)	.	.	.	i	.	.
Cc1ccccc1N(C)S(=O)(=O)c1nnc(NC(=O)c2ccccc2F)s1	i	5.6µM*	0%	i	3%	13µM*
CCNC(=S)Nc1ccc2ncoc2c1	i	-1%	-3%	i	-6%	.
COc1ccc(S(=O)(=O)Nc2cccc3c2O[C@H](CN(C)S(=O)(=O)c2ccc(Cl)cc2)[C@H](C)CN([C@H](C)CO)C3=O)cc1	i	.	2%	10µM*	-7%	0%
COc1ccc(Cl)cc1NC(=O)Cn1c(=O)n(Cc2ccc(F)cc2)c(=O)c2cccnc21	i	.	.	i	.	11%
O=C1C2C3C=CC(C3=C(c3ccccc3)c3ccccc3)C2C(=O)N1CCO (stereo not drawn)	i	-2%	-1%	i	15%	20µM*
COc1cc(NC(=O)c2ccc3c(c2)OCCO3)ccc1NC(=O)c1cccs1	i	12%	6%	i	-13%	13µM*
CCOc1ccc(C2Nc3c(C)cccc3-c3cc(C)nn32)cc1 (stereo not drawn)	?	.	.	i	.	11µM*
Cc1ccc(C2=C(c3ccc([N+](=O)[O-])cc3)C(=O)OC2)cc1C	i	15%	-6%	i	-4%	13µM*
O=C(NC12CC3CC(CC(C3)C1)C2)c1cccc(OC(F)F)c1	i	-3%	4µM*	i	1%	?
COc1cccc2sc3ccc(C#CC4(O)CCCCC4)cc3c(=O)c12	i	-11%	-3%	?	-7%	16µM*
CC1CCCN(S(=O)(=O)c2ccc(C(=O)Nc3nnc(-c4ccco4)o3)cc2)C1 (stereo not drawn)	i	2%	-9%	i	3%	27%
SMILES	Abeta yeast res	Mito fusion act	AT treatment	FUS suppressor	aSyn yeast inh	TDP-43 yeast inh
S=C(NCCc1ccc(Cl)cc1)NC1CCCC1	10µM*	-9%	5%	i	-14%	21%
COCCNC(=O)c1cn(CCOC)c(=O)c2c1c1ccccc1n2C	i	6%	6%	i	3%	-4%
O=C(O)c1ccc(N/N=C/c2ccc(-c3cc(Cl)ccc3Cl)o2)cc1	i	3%	18%	?	-5%	29%
Cc1ccc(C2CC(c3cccs3)=NN2C(=O)CSC2=NCCS2)cc1 (stereo not drawn)	i	-1%	-1%	i	10%	?
CNC(=S)N1N=C(c2cccs2)CC1c1ccc(F)cc1 (stereo not drawn)	i	-40%	3%	i	10%	10µM*
CCNC(=S)Nc1ccc2c(c1)oc1ccccc12	10µM*	.	.	i	-14%	?
CC1(C(=O)NS(=O)(=O)c2ccccc2Cl)CCN1C(=O)C1(c2ccc(Cl)cc2)CCC1 (stereo not drawn)	i	.	.	i	0%	13µM*
COc1ccccc1C1=NC(c2ccccc2)CN1c1ccccc1 (stereo not drawn)	i	-11%	28µM*	i	3%	-1%
CC1(C(=O)NCc2ccc(C(F)(F)F)cc2)CCN1Cc1ccc(-c2ccccc2)o1 (stereo not drawn)	i	.	.	?	16µM*	19%
O=C(Nc1cccc(-c2csc(Nc3cccc(C(F)(F)F)c3)n2)c1)c1ccccc1	i	-78%	-3%	i	-23%	18µM*
Fc1cc(Br)ccc1NC(=S)Nc1ccccc1	i	-9%	20%	.	-8%	?
CCOc1ccc(N2C(=O)/C(=C\c3ccccc3OC)S(=O)(=O)C2c2cccc([N+](=O)[O-])c2)cc1 (stereo not drawn)	i	-6%	-10%	i	-52%	11µM*
COc1ccc2c(c1)c(C(=O)O)c(C)n2CCc1ccc(OC)c(OC)c1	i	-1%	8%	i	15%	0%
CC(C)(C)C(=O)OC12CCCN(C1)/C(=C/c1ccc(Cl)cc1)C2 (stereo not drawn)	.	.	.	i	.	.
COc1ccc(-c2cc(NCc3ccc(C)cc3)n3cnnc3n2)cc1	i	.	.	i	.	11µM*
O=c1cc(CSc2ccc([N+](=O)[O-])cc2)nc2sccn12	i	-1%	10%	i	16µM*	15%[9.22 µM]
COc1ccc(/C=C\c2onc(C)c2S(=O)(=O)N2CCC(C(=O)Nc3ccccc3OC)CC2)cc1	i	.	.	13µM*	.	-12%
O=C1C2C3C=CC(C3=C3CCCCC3)C2C(=O)N1c1ccccc1 (stereo not drawn)	i	1%	-1%	i	13%	20%
COc1ccc(C2CC(c3cccs3)=NN2C(=O)c2ccco2)cc1OC (stereo not drawn)	i	2%	3%	i	6%	-1%
CCC(C)(C)n1nnnc1C(c1cccnc1)N1CCC(Cc2ccccc2)CC1 (stereo not drawn)	i	16%	1%	i	?	10µM*
CC(=O)c1ccc(Nc2nc3c(S(=O)(=O)c4ccccc4)nnn3c3ccc(Cl)cc23)cc1	i	.	.	i	.	0%
C#CCNC(=O)C[C@@H]1C(=O)N(CC=C)/C2=C/CCCCC[C@]21C(=O)OCC	.	.	.	i	.	.
